{"source": "PubChem BioAssay AID504467", "about": "(National Center for Advancing Translational Sciences (NCATS), 2011)", "note": "Hit rate of the full screen: of about 330,000 compounds, about 7,700 (2.3%) were called active. Where a call stands in place of a potency, no number is given. About 26% were inconclusive and are not listed. Calls follow the shape of the dose curve; as a rule, active = well fitted inhibition curve with a large enough effect; inconclusive = small, poorly fitted or top-dose-only effect, or effect the other way; inactive = flat fitted curve, though single readings scatter. Many of the other results were omitted from the sample, so actives are more common in it than they were. Potency is read from the fitted curve at half-maximal effect.", "data": [{"assay": "qHTS screen for small molecules that inhibit ELG1-dependent DNA repair in human embryonic kidney (HEK293T) cells expressing luciferase-tagged ELG1; also: nearly all actives have a fitted effect of over 55% in size", "conditions": "HEK293T ELG1-luciferase reporter, luminescence, 16 h, DNA damage induced by 5-fluorouridine; series mostly up to 46.1 µM", "in_short": "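DMSO vehicle served as the neutral condition. Each well held 2,000 cells given 5-fluorouridine plus compound; after 16 hr at 37 °C/5% CO2, ONE-Glo was added and luciferase measured 30 min later.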", "values": [{"smiles": "C/C(=C\\c1ccco1)CN1CCC(N2CCC(C(=O)N3CCOCC3)CC2)CC1", "Potency": "inactive"}, {"smiles": "NC(=O)COC(=O)/C=C/c1ccc2ccccc2n1", "Potency": "inactive"}, {"smiles": "COc1ccc(-c2noc(CCCC(=O)NC3CCCC3)n2)cc1OC", "Potency": "inactive"}, {"smiles": "Cc1nn(-c2ccccc2)c(C)c1C(=O)OCC(=O)NC(=O)NC1CCCCC1", "Potency": "inactive"}, {"smiles": "COc1ccccc1CNC(=O)[C@@H]1CCCN1C(=O)[C@@H]1Cc2ccccc2CN1C(=O)OC(C)(C)C", "Potency": "inactive"}, {"smiles": "Cc1ccccc1NC(=O)Nc1ccccc1N1CCCCC1", "Potency": "18.3 µM (active)"}, {"smiles": "CC(=O)N1CCN(c2ccccc2NC(=S)NC(=O)c2cc3ccccc3o2)CC1", "Potency": "inactive"}, {"smiles": "CCOc1ccc(NS(=O)(=O)c2ccc(Cl)c(C(=O)N(C)Cc3cccnc3)c2)cc1", "Potency": "inactive"}, {"smiles": "CCOCCCN(C)C1CCN(C(=O)c2oc3ccccc3c2NC(=O)Cc2cccc([N+](=O)[O-])c2)CC1", "Potency": "inactive"}, {"smiles": "Cc1ccnc(N2CCN(C(=O)CSc3nc4ccccc4nc3N3CCCCC3)CC2)c1", "Potency": "12.6 µM (active)"}, {"smiles": "O=C1CCC/C=C/C[C@@H](CC(=O)N(CCO)Cc2ccccc2)C(=O)NC[C@H](c2ccccc2)O1", "Potency": "inactive"}, {"smiles": "O=c1[nH]c(NCCO)nnc1Cc1ccc(Cl)cc1", "Potency": "inactive"}, {"smiles": "COc1ccc(NC(=O)CCS(=O)(=O)c2cc3c(cc2Cl)NC(=O)CO3)cc1OC", "Potency": "inactive"}, {"smiles": "O=Cc1cn(Cc2ccccc2)nc1-c1cccnc1", "Potency": "inactive"}, {"smiles": "Cc1ccccc1NC(=O)CSc1nc2ccc(Nc3nc(N4CCOCC4)nc(N4CCOCC4)n3)cc2s1", "Potency": "1.3 µM (active)"}, {"smiles": "COCCN(CCOC)S(=O)(=O)NC[C@H]1O[C@@H](n2cnc3c(N)ncnc32)[C@H](O)[C@@H]1O", "Potency": "inactive"}, {"smiles": "O=C(NCCc1c[nH]c2ccccc12)C1CCN(Cc2ccc(Br)cc2)CC1", "Potency": "inactive"}, {"smiles": "Cc1ccc(C(CC(=O)O)NC(=O)c2ccc(S(=O)(=O)N3CCCC3)cc2)cc1", "note": "(stereo not drawn)", "Potency": "inactive"}, {"smiles": "CCn1cc(C(=O)NCCO)c(=O)c2cc(F)c(N3CCN(C)CC3)cc21", "Potency": "inactive"}, {"smiles": "COC(=O)c1[nH]c2cccc(C)c2c1NC(=O)CN1CCCc2ccccc21", "Potency": "18.4 µM (active)"}, {"smiles": "COc1ccc(OC)c(CNC(=O)Cn2nc(C)c3c(C)n(-c4ccc(C)cc4)nc3c2=O)c1", "Potency": "8.2 µM (active)"}, {"smiles": "CC(C)c1nc(N2CCOCC2)c(C#N)c2c1COC(C)(C)C2", "Potency": "inactive"}, {"smiles": "CC(=O)c1cccc(NC(=O)c2ccncc2)c1", "Potency": "inactive"}, {"smiles": "COc1cc(C2CC(=O)c3cnc(NC(C)=O)nc3C2)cc(OC)c1OC", "note": "(stereo not drawn)", "Potency": "inactive"}, {"smiles": "COc1ccc(NC(C)=O)cc1NC(=O)CN1CCN(C2c3ccccc3-c3ccccc32)CC1", "Potency": "0.92 µM (active)"}, {"smiles": "Cc1cc(C)c(S(=O)(=O)N2CCCC2CNC(=O)c2ccc3c(c2)OCO3)c(C)c1", "note": "(stereo not drawn)", "Potency": "inactive"}, {"smiles": "NS(=O)(=O)c1ccc(NC(=O)COC(=O)c2cc3ccccc3oc2=O)cc1", "Potency": "inactive"}, {"smiles": "CCN(CC)C(=O)c1sc(NC(=O)c2ccco2)c(C#N)c1C", "Potency": "inactive"}]}]}
